Data taken from PubChem BioAssay AID488969 (Vanderbilt High Throughput Screening Facility, 2010).
The full ranking holds about 110,000 compounds; the median of “z-score” is about -0.1, and the highest 2% start at about 2. Many of the other results were omitted from the sample, so the highest values are more common in it than they were. Calls of active or inactive are those of the source.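 The calls were made as follows: active = z-score in the third read window above 3 or below -3; inactive = the rest.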

Target: Metabotropic glutamate receptor 8 (Rattus norvegicus) (UniProt P70579)
Experiment: mGluR8 Gi/Go-coupled signaling modulation – cell-based, rat, thallium flux, HTS, primary screen (AID 488969)
Settings: HEK293 rat mGluR8, GIRK (G protein-gated inwardly rectifying potassium channel) thallium flux, FluoZin2; at 10 µM; stronger effect = higher value; submaximal glutamate (EC20) added with thallium

Sequence of Metabotropic glutamate receptor 8 (Rattus norvegicus) (P70579 whole entry, looked up): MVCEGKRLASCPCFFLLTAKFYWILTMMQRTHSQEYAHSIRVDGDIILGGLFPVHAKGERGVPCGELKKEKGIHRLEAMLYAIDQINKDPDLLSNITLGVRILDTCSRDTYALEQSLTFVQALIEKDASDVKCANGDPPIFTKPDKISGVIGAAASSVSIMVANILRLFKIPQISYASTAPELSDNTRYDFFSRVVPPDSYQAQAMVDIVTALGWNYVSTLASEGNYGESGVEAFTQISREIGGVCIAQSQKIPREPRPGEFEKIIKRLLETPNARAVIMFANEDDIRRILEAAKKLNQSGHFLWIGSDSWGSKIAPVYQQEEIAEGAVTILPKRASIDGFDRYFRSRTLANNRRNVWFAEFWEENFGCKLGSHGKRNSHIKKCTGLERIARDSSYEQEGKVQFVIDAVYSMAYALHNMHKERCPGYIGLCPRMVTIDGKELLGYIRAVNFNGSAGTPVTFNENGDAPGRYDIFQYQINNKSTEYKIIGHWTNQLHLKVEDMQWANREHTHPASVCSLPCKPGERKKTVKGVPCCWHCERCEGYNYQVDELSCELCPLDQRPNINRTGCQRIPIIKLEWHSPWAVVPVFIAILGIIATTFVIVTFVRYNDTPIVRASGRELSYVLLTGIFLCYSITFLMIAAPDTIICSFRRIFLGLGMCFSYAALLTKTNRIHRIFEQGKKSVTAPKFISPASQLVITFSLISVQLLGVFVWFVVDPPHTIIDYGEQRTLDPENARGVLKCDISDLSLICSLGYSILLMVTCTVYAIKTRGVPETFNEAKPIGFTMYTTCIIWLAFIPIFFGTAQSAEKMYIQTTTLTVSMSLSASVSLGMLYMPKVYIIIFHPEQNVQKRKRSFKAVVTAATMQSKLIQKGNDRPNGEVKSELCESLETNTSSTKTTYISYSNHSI

Structure (SMILES)	z-score
Cc1ccc(OS(=O)(=O)c2ccccc2)c(/C=N/N=C2\NC(=O)C(C)S2)c1 (stereo not given)	-0.426
COc1nc(-c2ccccc2)cc(C(F)(F)F)n1	0.0363
CC(=O)SC(C)CC(=O)NCc1ccccc1 (stereo not given)	-0.123
O=C(CSc1nc2cc(C(F)(F)F)ccc2n1Cc1ccccc1)NC1CCS(=O)(=O)C1 (stereo not given)	-0.137
COc1ccc(C/C(C)=N/NC(=S)Nc2ccc(C(C)C)cc2)cc1	0.256
O=C(CN(Cc1ccco1)C(=O)c1ccc(Cl)cc1)Nc1ccc(Cl)c(Cl)c1	-0.0983
O=C(CCSCc1ccc(Cl)cc1)NCCC1=CCCCC1	-0.242
COc1ccc(C(C)=O)cc1COC(=O)Cc1n[nH]c(=O)c2ccccc12	-0.504
NC(=O)CCn1nc(-c2ccc(Cl)cc2)c2ccccc2c1=O	-0.686
CCOc1ccccc1NC(=O)c1cccc(NC(=O)CC(c2ccccc2)c2ccccc2)c1	-0.177
CCCc1cc(-c2n[nH]c(=S)n2CC(C)C)cs1	4.16 (active)
COC(=O)c1ccccc1NC(=S)N(Cc1ccc2c(c1)OCO2)Cc1cc2cc(OC)ccc2[nH]c1=O	-0.529
CCOC(=O)c1ccc(NC(=S)NC(=O)c2nn(CC)cc2Br)cc1	1.17
Cc1cc(=O)[nH]c(SCC(=O)C23CC4CC(CC(C4)C2)C3)c1C#N	-0.0485
CCC(C)NC(=O)COc1ccc(Br)c(C)c1 (stereo not given)	0.482
CCOC(=O)c1cc2n(c1/N=C/N(C)C)-c1ccccc1C2=O	-0.437
Clc1cccc(Cl)c1Cn1cnc(=NCc2ccco2)c2[nH]cnc21	-0.33
COc1ccc(C2CC(c3ccc(Br)cc3)Nc3nc(N)nn32)cc1 (stereo not given)	1.67
O=[N+]([O-])c1ccc(-c2csc(N3CCc4ccccc4C3)n2)cc1	-0.0911
Cc1sc(NC(=O)c2ccco2)c(CN2CCN(c3ccccc3)CC2)c1C	-0.213
COc1ccc(OCC(=O)Nc2ccc(N3CCOCC3)c(Cl)c2)cc1	-0.665
O=C(CCCN1C(=O)c2cccc3cccc(c23)C1=O)N1CCN(c2ccccn2)CC1	0.0204
N#CCSc1nnc2ccc3ccccc3n12	-0.272
COC(=O)c1ccc(NC(=S)NC(=O)c2cc(-c3ccccc3)nc3ccccc23)cc1	8.36 (active)
CCOC(=O)CSC1=C(C#N)C(=O)NC(c2ccc(OC)c(OC)c2)S1 (stereo not given)	6.39 (active)
CC1=NN(C(N)=S)C(=O)C1N=Nc1ccccc1C (stereo not given)	2.97
CC12CN(Cc3ccccc3)CC(C)(CN(Cc3ccccc3)C1)C2=NO	2.4

Structure (SMILES)	z-score
COc1ccccc1-n1cnnc1SCC(=O)N1CC(=O)Nc2ccccc21	-0.0356
CC1CCCCN1CCCNC(=O)c1ccc2c(=O)n(CCc3ccccc3)c(=O)[nH]c2c1 (stereo not given)	2.93
CCNc1ccc(S(=O)(=O)N(C)C)cc1NCC(=O)Nc1ccc(Br)cc1F	-0.257
COc1ccc(-c2cc3nc(C4CCN(C(=O)OC(C)(C)C)CC4)c(C(=O)O)cn3n2)cc1	-0.691
COc1ccc(C(=O)COc2ccc(NC(C)=O)cc2)cc1	-0.0378
COC(=O)c1ccccc1NC(=O)CN(C)S(=O)(=O)c1ccc(OC)cc1	0.195
c1cncc(-c2nnc(-c3ccco3)o2)c1	-0.101
O=C(Nc1ccccc1)/C(=C\c1ccc2c(c1)OCO2)NC(=O)c1ccco1	-0.0407
CN(C)c1ccc(C2N(c3ccc(Cl)cc3)C(=O)C3CCCN32)cc1 (stereo not given)	-0.129
Cc1cccc2cc(CN(Cc3cccs3)C(=S)NCC3CCCO3)c(=O)[nH]c12 (stereo not given)	-0.229
O=C1CC(N2CCN(c3nc4ccccc4s3)CC2)C(=O)N1c1cccc(F)c1 (stereo not given)	-0.276
CCOC(=O)c1cnc(SC)nc1N	-0.0813
COC(=O)c1ccc2nc(Nc3nc4ccc(F)cc4s3)sc2c1	0.254
COc1ccc2cc(C(=O)OC(C)C)sc(=O)c2c1OC	-0.229
O=C(c1ccc(OCC2CCCO2)cc1)N1CCN(c2ccccc2)CC1 (stereo not given)	-0.525
Cc1ccc(C)c(N2CCN(c3ccc(N4C(=O)COCC4=O)cc3[N+](=O)[O-])CC2)c1	-0.128
CCCOc1ccc(-c2csc(N)n2)cc1[N+](=O)[O-]	-0.349
CCCCCCOC(=O)C(C#N)c1nc2ccccc2nc1N1CCN(CC)CC1 (stereo not given)	0.709
Cc1ccc(Nc2cc(C)nn2-c2nc(C)cc(=O)[nH]2)cc1	16.4 (active)
COc1cccc(-n2c(SCC(=O)NCCC3=CCCCC3)nc3n[nH]c(C)c3c2=N)c1	8.62 (active)
Cc1cc(CC(C)C)n(-c2nc3ccccc3c(=O)n2OCC(N)=O)n1	3.83 (active)
CCCN1C2=C(C(=O)CCC2)C(c2ccc(F)cc2)C2=C1c1ccccc1C2=O (stereo not given)	-0.266
O=C(NNC(=O)C1CCN(Cc2ccccc2)CC1)c1cccc(Cl)c1	0.0829
CCOC(=O)c1c(C)[nH]c(C(=O)OCCOc2ccccc2C)c1C	-0.0787
CC(C)CC(=O)NC(=S)N(Cc1ccccc1)Cc1ccccc1	8.66 (active)
C=CCn1c(COc2ccc(Cl)cc2)nnc1SCC(=O)N1CC(=O)Nc2ccccc21	-0.735
CCOC(=O)c1c(C)oc2ccc(O)c(CN3CCCCC3)c12	3.52 (active)

Structure (SMILES)	z-score
CCOC(=O)c1nnc2c(Br)c(-c3ccccc3)nn2c1C	-0.554
CC1CCCCN1C(=O)Nc1cccc(Cl)c1 (stereo not given)	0.789
CC1=NN(C(=O)c2ccc(C)cc2)C(O)(C(F)(F)OC(F)(F)F)C1 (stereo not given)	-0.0203
CCC(=O)n1nc(-c2ccccc2)nc1N	-0.874
CCOC(=O)CSC1=C(C#N)C(=O)NC(c2ccc(OC)cc2)S1 (stereo not given)	0.083
Cc1nonc1OCC(C)(COc1nonc1C)NC(=O)c1ccccc1	-0.133
COc1ccc(OCc2nc(N)nc(Nc3ccccc3)n2)cc1	5.72 (active)
COc1ccccc1C(=O)NNC(=S)NC(=O)c1sc2ccccc2c1Cl	4.01 (active)
CON(C)c1nc(OCCNC(=O)COc2ccc(Cl)cc2C)nc(N(C)C)n1	0.98
CCCCC(=O)Nc1ccc(C(=O)NNC(=O)c2ccc(C)c(Br)c2)cc1	-0.00519
CCC(=O)NC(c1cccs1)c1cc([N+](=O)[O-])c2cccnc2c1O (stereo not given)	-0.0253
CCn1c(SCc2cccc(C)c2)nnc1-c1ccccc1	-0.431
CNc1nc(SCc2ccccc2Cl)nc2c1CCCC2	-0.358
c1cc2c3c(cccc3c1)NC1(CCCCC1)N2	-0.436
CCN1C(=O)/C(=C/c2ccc(C)s2)NC1=S	15.1 (active)
CCOC(=O)c1ccc(NC(=S)Nc2ccccc2)cc1	1.7
CCC(=O)Nc1nc(-c2ccc3c(c2)OCCO3)cs1	-0.0358
CCOC(=O)N1CCN(C(=O)CCCn2c(=S)[nH]c3ccc(Br)cc3c2=O)CC1	1.24
Cn1c(=O)c2c(ncn2CC(=O)OCC(=O)Nc2ccccc2Cl)n(C)c1=O	-0.159
O=C(NCc1nc2ccccc2[nH]1)c1ccc(Cl)c(S(=O)(=O)N2CCCC2)c1	-0.297
CCOc1ccc(CNC(=O)C2CCCN(S(C)(=O)=O)C2)cc1OC (stereo not given)	0.258
COCCOC(=O)C1=C(C)NC2=C(C(=O)CC(C)(C)C2)C1c1ccc2c(c1)OCO2 (stereo not given)	-0.115
CC(C)C1Cc2c(sc3[nH]c(=S)n(Cc4ccccc4)c(=O)c23)CO1 (stereo not given)	5.29 (active)
Nc1nc(SCC(=O)N2CCc3ccccc32)[nH]c(=O)c1-c1ccccc1	0.47
COc1ccc(CCCC(=O)Nc2ccccc2F)cc1	0.0152
CC1=C(C(=O)Nc2ccccc2)C(c2ccco2)C(C#N)=C(SCC(=O)Nc2cccc(C)c2C)N1 (stereo not given)	0.693
